Measurements reported in ChEMBL document CHEMBL4513216, “Probing the Open Global Health Chemical Diversity Library for Multistage-Active Starting Points for Next-Generation Antimalarials” (ACS Infect Dis, 2020).
About 8,600 (12%) of roughly 69,000 compounds showed an effect of 50% or more. The list comes from a sample in which strong results are over-represented; it also holds similar structures and randomly drawn compounds.

These molecules were tested on Plasmodium berghei (assay: Screen against P. berghei liver stage (PbLuc), transformed with Luciferase, at 10uM). Settings: tested at 10 uM.
Format: functional, HepG2

| SMILES | INHIBITION |
| --- | --- |
| CC(C)n1ncc2c1NC(=O)CC21C(=O)Nc2c(Cl)cc(Cl)cc21 (centres undefined) | -35.5% |
| O=C(c1ccc(-n2cccn2)nc1)N1CCC(c2ccn[nH]2)C1 (centres undefined) | 23% |
| c1coc(CNc2ncc3c(n2)C2(CCNC2)COC3)c1 (centres undefined) | 29.8% |
| CC(=O)N1CCCC(c2nc(N(C)C)ncc2-c2ccccc2)C1 (centres undefined) | 9.98% |
| Cc1ccc(N2CCO[C@H]3CN(Cc4cnn(C)c4)C[C@H]32)nn1 | 25.6% |
| COc1cc(C(=O)N(Cc2cccs2)C2CC2)cc2c1OCCO2 | 47.4% |
| COc1ccc(CN(C)Cc2ccnc(C3CCCO3)n2)cc1 (centres undefined) | 21.95% |
| O=C(c1ccc[nH]1)N1CCc2c(COCC3CC3)cncc2C1 | 14.8% |
| COc1cc(C2(C(=O)N3CCN(CC(C)O)CC3)CC2)ccc1C (centres undefined) | -17.8% |
| COCCO[C@H]1CCN(c2cc(OC)ncn2)[C@H]1Cc1ccncc1 | -39.2% |
| Cc1ccc2[nH]c(C3CCN(CC(N)=O)CC3)nc2c1 | -9.51% |
| Fc1ccc(Cn2ncc3c2CN(c2ncccn2)C3)cc1 | -1.91% |
| COC(=O)C1CCN(C(=O)c2cc(Br)ccc2-n2cnnn2)CC1 | 53.8% |
| Cc1cc(C)cc(OCCN(C)Cc2cscn2)c1 | 28.1% |
| CN1C(=O)CO[C@H]2CN(C(=O)c3ccc4c(c3)CCCC4)C[C@@H]21 | -3% |
| COc1ncccc1C(=O)N1CC[C@H]2C[C@@H](c3noc(C)n3)O[C@@H]2C1 | 15.4% |
| CS(=O)(=O)N1CCc2nc(NC(=O)Nc3c(F)cccc3F)sc2C1 | 9.54% |
| Cc1cc(N2Cc3cnn(CCO)c3C2)nc(-c2ccccc2)n1 | -81.1% |
| Cc1cc(=O)n(CC(=O)NCC2CCCO2)c(-c2ccc(F)cc2)n1 (centres undefined) | 50.1% |
| CCCS(=O)(=O)N1CCC(NC(=O)c2ccc(C)s2)CC1 | -19.3% |
| COCCS(=O)(=O)Cc1nnnn1-c1ccccc1 | 26.9% |
| Cc1ccccc1OC1CCN(CC(=O)Nc2c(C)nn(C)c2C)CC1 | 52.5% |
| Cc1cc(C)n(CC2CN(Cc3cnc(C)s3)CCO2)n1 (centres undefined) | 28.8% |
| CC(NS(N)(=O)=O)c1ccc(OCc2ccc(F)cc2)cc1 (centres undefined) | 14.6% |
| Cc1ccc(Cl)c(CN2CCC(c3nccn3C(C)C)CC2)c1F | -7.71% |
| Cc1cnc(N2CCc3c(CNc4ccnc(C)n4)cncc3C2)nc1 | 94.6% |
| CN(CCC(F)(F)F)C(=O)C1CSCN1C(=O)C(C)(C)C (centres undefined) | 31.2% |

| SMILES | INHIBITION |
| --- | --- |
| N#Cc1cccc(C(=O)N2CCN(c3ncccn3)CC2)c1 | 62.1% |
| O=C(c1cccnc1)N1C[C@H]2CC[C@@H](C1)N(Cc1cccc(Cl)c1F)C2 | -48.4% |
| O[C@H]1[C@H](NCCc2ccccn2)c2ccccc2C12CCNCC2 | 28.7% |
| CN(CCc1ccccn1)C(=O)c1cccs1 | 50.8% |
| O=C(CCc1nnc(-c2ccccc2)o1)N1CCCC1c1ccccn1 (centres undefined) | 17.8% |
| COc1cc(CN(C)CCc2ccncc2)c(SC)cc1OC | 32.7% |
| O=C1N(c2ccsc2)CCC12CCCN(Cc1ccccn1)C2 (centres undefined) | -6.23% |
| O=C(NCc1ccco1)[C@@H]1CC[C@@H]2[C@@H](CCN2Cc2ccc(F)cc2)O1 | 5.87% |
| O=C(C1CCC1)N1CCC2(CCN(Cc3cccc(F)c3)CC2)CC1 | 45.7% |
| c1csc(N2CCCN(Cc3noc(C4CC4)n3)CC2)n1 | 7.67% |
| Clc1cccc(C(CNCc2ccccn2)N2CCOCC2)c1 (centres undefined) | 53.9% |
| OC1CCCN(Cc2ccnc(-c3cccnc3)n2)C1 (centres undefined) | 19.6% |
| CCn1c(Cn2cncn2)nnc1C1CCN(Cc2ccccn2)CC1 | 3.88% |
| CC(C)Oc1ccc(CNC(=O)CN(C)S(C)(=O)=O)cc1F | 13.375% |
| Cn1ncc2c1C(COCC1CC1)N(Cc1ccoc1)CC2 (centres undefined) | -29.3% |
| CCn1nc(C)c(S(=O)(=O)N(C)c2ccc(Cl)cn2)c1C | 0.643% |
| COc1cccc(-c2cc(C(=O)NCCCC(F)(F)F)[nH]n2)c1 | -16% |
| CN(C(=O)Cc1cccs1)C1CCN(c2ccccn2)CC1 | 54.4% |
| COc1ccc(C(=O)NCc2ccco2)nn1 | 9.4% |
| CC(C)NC(=O)NCc1ccc(C(=O)NC(C)Cn2cccn2)cc1 (centres undefined) | 3.73% |
| COCCNC(=O)C1CN(Cc2ccncc2)Cc2ccnn2C1 (centres undefined) | 89.3% |
| COCCO[C@H]1CCN(C(=O)C2CCOCC2)[C@H]1Cc1ccncc1 | 26.7% |
| CCc1ncc(C(=O)N2CCn3c(CC)nnc3C2)s1 | 53.9% |
| CN1CCN(C2CCN(CC(O)c3ccccc3F)CC2)C1=O (centres undefined) | 17.065% |
| C=C1C(C)(C)[C@@H]2CC[C@]1(C(=O)N1CCC(n3cc(CO)nn3)CC1)C2 | 54.5% |
| CN(C)c1ccc(NC(=O)NCc2ccccn2)cn1 | 13.9% |
| CC(C)c1ncc(CN2CCC(O)(c3ccccc3F)CC2)cn1 | 33.04% |
